NPSR antag: blocks cAMP signaling of the human neuropeptide S receptor; hit rate 1% among 220,000; Q6W5P4; CHO-NPSR cells, cAMP TR-FRET, antagonist mode; Potency, µM (highest dose often 38.3 µM), without a hit: at the top dose activity change, negative = inhibition, hits mostly inhibitors; active = well fitted curve in the direction sought with a large enough effect; inconclusive = small, poorly fitted or top-dose-only effect, or another doubt; inactive = no such curve, though single readings can be large; an effect the other way counts as inactive or inconclusive; note: potency is the fitted concentration of half-maximal effect; nearly all actives have a fitted effect of over 50% in size
Target sequence (Q6W5P4 whole entry, looked up): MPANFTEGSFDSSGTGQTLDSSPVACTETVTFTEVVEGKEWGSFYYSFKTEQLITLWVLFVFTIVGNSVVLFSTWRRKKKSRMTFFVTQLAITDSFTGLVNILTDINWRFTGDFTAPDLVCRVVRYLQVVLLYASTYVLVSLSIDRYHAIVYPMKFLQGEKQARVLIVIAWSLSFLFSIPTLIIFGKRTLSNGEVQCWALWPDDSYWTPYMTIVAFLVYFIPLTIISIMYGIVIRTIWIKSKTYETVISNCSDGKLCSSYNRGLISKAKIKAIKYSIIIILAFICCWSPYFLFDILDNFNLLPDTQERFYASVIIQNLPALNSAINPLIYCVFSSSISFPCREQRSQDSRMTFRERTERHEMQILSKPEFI
ALDH1A1 inh: ALDH1A1 (human) enzyme inhibition. Purified ALDH1A1, NADH fluorescence, propionaldehyde substrate. Potency, µM (highest dose often 75.3 µM), inactives show at the top dose activity, negative = inhibition, usual class: inhibitors. hit rate 7.3% among 220,000. AID 1030;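 note: potency is the fitted concentration of half-maximal effect; plate controls were no enzyme wells and a reference inhibitor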
HPGD block: HPGD (human) dehydrogenase inhibition. P15428. purified HPGD, NADH fluorescence kinetic, PGE2 substrate. Potency, µM, without a hit: at the top dose activity change, negative = inhibition, most hits filed as inhibitors. hit rate 4.3% among 150,000. AID 894; note: potency is the fitted concentration of half-maximal effect
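NADH formation kinetics: reaction with 30 uM PGE2 and 1 mM NAD+ (final), 20 nM enzyme, Tris-HCl pH 8 with Tween 20, after 15 min compound preincubation at room temperature. Fluorescence change, last versus first of five reads.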
PNC inhibitor: perinucleolar compartment assembly inhibition | hit rate 3.1% among 140,000 | AID 2417 | activity change (PNC), negative = inhibition, % at 10 µM | PC3M PTB-GFP, PNC prevalence imaging, 16 h; stronger effect = lower value;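 active = readout at or below -70, meaning at least 70% loss of cells showing the perinucleolar compartment, a nuclear body marking cancer cells; inconclusive = readout between -30 and a set limit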;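 note: plate controls were DMSO wells for no effect and camptothecin positive control wells for full effect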
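Read-out is percentage of cells bearing a perinucleolar compartment, from automated 20x imaging of fixed, Hoechst-stained PC3M PTB-GFP cells. Cells were seeded 4 h, then exposed 16 h to compound (23 nl of library stock) in duplicate plates.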
IMPase Li cell: cell-permeable IMPase inhibitors with lithium potentiation; AID 1457; CHO-M1 cells, IP1 TR-FRET (IP-One), carbachol + lithium; hit rate 0.35% among 210,000; Potency, µM (doses to about 59.4 µM), inactives show at the top dose activity, negative = IMPase inhibition, hits mostly inhibitors; active = well fitted curve in the direction sought with a large enough effect; inconclusive = small, poorly fitted or top-dose-only effect, or another doubt; inactive = no such curve, though single readings can be large; an effect the other way counts as inactive or inconclusive;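 note: IP1 builds up when IMPase is blocked and the TR-FRET signal falls; potency is the fitted concentration of half-maximal effect; plate controls were basal vehicle for no effect and high inhibitor control for full effect; nearly all actives have a fitted effect of over 50% in size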
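CHO-M1, 2000 cells/well, 16–30 h culture; cpd + low Li+, 30 min 37C; lysis with d2-IP1/Eu-anti-IP1 Ab, 10 min RT; TR-FRET 665/620 ratio and 620 channel; AC50 via Hill.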
IMPase cell inh: membrane-permeable compound that blocks inositol monophosphatase; P97697; CHO-M1 cells, IP1 accumulation, HTRF TR-FRET ratio; inhibition (IP1 accumulation), % at 46.1 µM; 120,000 tested, under 10 active; AID 901; active = well fitted curve in the direction sought with a large enough effect in the signal ratio, not every such curve was filed as active; inconclusive = small, poorly fitted or top-dose-only effect, or a change in a side signal; inactive = no such curve, though single readings can be large or run the other way; the % refers to the signal ratio;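 note: cells stimulated with carbachol in lithium chloride buffer; plate controls were DMSO basal wells for no effect and reference inhibitor wells for full effect; higher means more IMPase inhibition seen as more IP1 and lower FRET ratio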
Target sequence (P97697 whole entry, looked up): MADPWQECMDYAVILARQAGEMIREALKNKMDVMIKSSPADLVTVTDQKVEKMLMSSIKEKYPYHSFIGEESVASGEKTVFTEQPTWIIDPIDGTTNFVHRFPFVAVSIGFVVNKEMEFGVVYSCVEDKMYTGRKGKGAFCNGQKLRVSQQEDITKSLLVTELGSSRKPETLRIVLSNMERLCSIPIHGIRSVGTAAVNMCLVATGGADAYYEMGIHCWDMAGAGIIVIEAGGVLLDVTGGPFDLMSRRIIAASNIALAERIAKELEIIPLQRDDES
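CHO-M1, 2000 cells/well, cultured 16–30 h; cpd up to 46 uM; carbachol (50 uM solution, stimulation buffer w/ 50 mM LiCl, pH 7.4), 30 min 37C; IP-One TR-FRET, 10 min RT; Ex 320/Em 665, 620; Hill-fit AC50.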
* = called active by the depositor; [ ] = remark or other dose. In the library only some 11% were active in any assay of this set; here they are far more common. Unless noted, calls come from the whole dose curve; as a rule, active = well fitted inhibition curve with a large enough effect (not every such curve was filed as active); inconclusive = small, poorly fitted or top-dose-only effect, or another doubt; inactive = no such curve, though single readings can be large or run the other way. Unless noted, % is set by controls: 0 for no effect and ±100 for the full control effect.

CCc1ccc2nc(NC(=O)c3ccc(N4C(=O)CCC4=O)cc3)sc2c1 was read as NPSR antag 1%.
For CNC(=S)NNC(=O)c1sc2cc(C(F)(F)F)cnc2c1-c1cccnc1 the results were NPSR antag -7%, ALDH1A1 inh inconclusive and IMPase Li cell -6%.
COc1ccc(CNC(=O)c2cc(-c3ccccc3OC)on2)cc1 was read as NPSR antag -18%[46.1 µM], ALDH1A1 inh 1%, HPGD block -22%, PNC inhibitor inconclusive, IMPase Li cell 12%[38.3 µM] and IMPase cell inh 5.
For Cc1ccc2c(c1)C(=O)C(=O)N2CCCOc1ccccc1C the results were NPSR antag -22%, ALDH1A1 inh -3% and IMPase Li cell 4%.
For O=C(O)COc1ccccc1C1C2C(=O)N(c3ccccc3)C(=O)C2ON1c1ccccc1 (configuration not stated) the results were NPSR antag 2%[46.1 µM], ALDH1A1 inh 25µM*, HPGD block -6%, PNC inhibitor 25, IMPase Li cell 4%[38.3 µM] and IMPase cell inh -1.
COCCN1C(=O)C(CC(=O)Nc2ccccc2)SC1=Nc1ccc(OC)cc1 (configuration not stated) was read as NPSR antag -15%[46.1 µM], ALDH1A1 inh -7%, HPGD block -6%, PNC inhibitor 2, IMPase Li cell 22%[38.3 µM] and IMPase cell inh -2.
For O=C(NC(=S)Nc1ccc2c(c1)OCO2)c1ccccc1 the results were NPSR antag -13%[46.1 µM], ALDH1A1 inh 5µM*, HPGD block 10µM*, PNC inhibitor inconclusive, IMPase Li cell 8%[38.3 µM] and IMPase cell inh 0.
`O=C1Nc2ccccc2C1=Nc1ccc(-c2nnc3n2CCCCC3)cc1` gave NPSR antag -8%[46.1 µM], ALDH1A1 inh inconclusive, HPGD block 5µM*, PNC inhibitor 3, IMPase Li cell 31%[38.3 µM] and IMPase cell inh -5.
CCC(C)c1ccccc1OCC(=O)Nc1ccc(S(=O)(=O)Nc2cc(C)on2)cc1 (configuration not stated) was read as IMPase cell inh 4.
`COCCNC(=O)C1=C(N)C(C(=O)Nc2ccc(C)c(S(=O)(=O)N3CCCCC3)c2)SC1=Nc1ccc(C)cc1C` (configuration not stated) gave NPSR antag -13%[46.1 µM], ALDH1A1 inh 0.79µM*, HPGD block inconclusive, PNC inhibitor 0, IMPase Li cell 28%[38.3 µM] and IMPase cell inh 7.
`Cc1ccc(-n2c(C)cc(C(=O)CN3CCCCC3)c2C)cc1` gave NPSR antag 13%, ALDH1A1 inh -24%, HPGD block 13µM*, PNC inhibitor inconclusive and IMPase Li cell 13%.
Cc1cccn2cc(-c3ccc(S(=O)(=O)N4CCCCC4)cc3)nc12 was read as NPSR antag -7%, ALDH1A1 inh -2% and IMPase Li cell -3%.
Screening CCCc1nc2ccccc2c(C(=O)OC(C)C(=O)NCc2ccc3c(c2)OCO3)c1CC (configuration not stated) returned NPSR antag -22%, ALDH1A1 inh 4.5µM*, HPGD block -21%, PNC inhibitor inconclusive and IMPase Li cell 3%.
`CCCCn1c(SCC(=O)Nc2ccccc2C(F)(F)F)nc2ccsc2c1=O` gave NPSR antag inconclusive, ALDH1A1 inh 28µM*, HPGD block -15%, PNC inhibitor inconclusive, IMPase Li cell inconclusive and IMPase cell inh 11.
Screening CCN(CCCNC(=O)COc1cc(=O)n(CC)c2ccccc12)c1ccccc1 returned NPSR antag 5%[46.1 µM], ALDH1A1 inh 1%, HPGD block -12%, PNC inhibitor -100*, IMPase Li cell 10% and IMPase cell inh 9.
For S=C(Nc1ccccc1)NC1CCN(Cc2ccccc2)CC1 the results were NPSR antag -11%, ALDH1A1 inh 14µM* and IMPase Li cell 5%.
CCOC(=O)c1c(NC(=O)C2C3CCC(O3)C2C(=O)O)sc(C)c1-c1ccc(F)cc1 (configuration not stated) was read as NPSR antag -11%[46.1 µM], ALDH1A1 inh 1%, HPGD block -18%, PNC inhibitor 1, IMPase Li cell inconclusive and IMPase cell inh -22.
Screening Cc1ccnc(SCC(=O)N2CCCc3ccccc32)n1 returned NPSR antag 0%, ALDH1A1 inh -5% and IMPase Li cell 5%.
For Cc1cc(NC(=O)c2cnn3cccnc23)no1 the results were NPSR antag -26%[46.1 µM], ALDH1A1 inh inconclusive, HPGD block -17%, PNC inhibitor inconclusive, IMPase Li cell 11%[38.3 µM] and IMPase cell inh 9.
For COc1cc(C#CC#CCN2CCCCC2)ccc1O the results were NPSR antag -23%[7.67 µM], ALDH1A1 inh 1.6µM*, HPGD block 14µM*, PNC inhibitor inconclusive, IMPase Li cell -3%[38.3 µM] and IMPase cell inh 5.
Cc1ccc(NC(=O)c2c(C)nn(-c3ccccc3)c2Cl)c(C)c1 was read as NPSR antag -17%[46.1 µM], ALDH1A1 inh -12%, HPGD block 14µM*, PNC inhibitor 37, IMPase Li cell 33%[38.3 µM] and IMPase cell inh -2.
For O=C1CC(CCC(=O)NC2CC2)c2ccccc2N1 (configuration not stated) the results were NPSR antag -6%[46.1 µM], ALDH1A1 inh -6%, HPGD block -5%, PNC inhibitor 3, IMPase Li cell -3%[38.3 µM] and IMPase cell inh 2.
O=S(=O)(Nc1cc(Sc2ncn[nH]2)c(O)c2ccccc12)c1ccccc1 was read as NPSR antag -10%, ALDH1A1 inh 14µM* and IMPase Li cell -4%.
`Cc1cccc(-n2nnnc2SCC(=O)NCCN2C(=O)CSC2=O)c1` gave NPSR antag -29%[46.1 µM], ALDH1A1 inh 20µM*, HPGD block -4%, PNC inhibitor 27, IMPase Li cell -2%[38.3 µM] and IMPase cell inh -2.
`CCOC(=O)C1CCN(Cc2cccc(OC)c2)CC1` gave NPSR antag -11%[46.1 µM], ALDH1A1 inh 32µM*, HPGD block -15%, PNC inhibitor 3, IMPase Li cell 4%[38.3 µM] and IMPase cell inh 3.
Screening NC1=NC(c2ccc(Br)cc2)n2c(nc3ccccc32)N1 (configuration not stated) returned NPSR antag -10%[46.1 µM], ALDH1A1 inh -1%, HPGD block -23%, PNC inhibitor 23, IMPase Li cell 34%[38.3 µM] and IMPase cell inh -3.
`Cn1cc(C(=O)N/N=C/c2ccc([N+](=O)[O-])cc2)c2ccccc21` gave NPSR antag 3%.
`COc1ccc2c(Cl)c(C(=O)NCC3CCCO3)sc2c1Cl` (configuration not stated) gave NPSR antag -47%, ALDH1A1 inh 2%, HPGD block -17%, PNC inhibitor 6 and IMPase Li cell -18%.
Screening O=S(=O)(NCc1ccco1)c1cccc2cccnc12 returned NPSR antag 12%[46.1 µM], ALDH1A1 inh 4%, HPGD block -9%, PNC inhibitor -100*, IMPase Li cell 5% and IMPase cell inh -4.

Assay outcomes as filed in PubChem BioAssay.
